Results taken from PubChem BioAssay AID1405 (National Center for Advancing Translational Sciences (NCATS), 2008).
Inconclusive results are not listed. Activity calls are given as the source filed them. Calls come from the whole dose curve.

Test: Confirmation and Secondary Assays for Modulators of Hemoglobin Beta Chain Splicing at IVS2 654 and 705 loci
Details: HeLa beta-globin IVS2-654 splicing GFP reporter, 48 h
Excerpt: NIH Chemical Genomics Center [NCGC]
NIH Molecular Libraries Screening Centers Network [MLSCN]
PI Name: Dr. Ryszard Kole
Modulation of Alternative Splicing as Therapy
Abnormal splicing is associated with a number of diseases, including cancer and genetic diseases such as cystic fibrosis, muscular dystrophy and beta-thalassemia. Alteration of disease associated splicing patterns provides a promising target for treatment. […] Mutations in the second intron of the b-globin gene at positions 654 or 705 are clinically relevant and cause mis-splicing which results in an out of frame gene product.
EGFP-654 HeLa Cells as screen system.
(§1) HeLa cell lines were stably transfected with a construct in which the EGFP (enhanced green fluorescent protein) cDNA was interrupted by the second intron of the beta-globin gene (IVS2-654). The ISV2 intron contains mutations which cause mis-splicing of EGFP and premature termination of EGFP which results in a nonfluorescent protein product. […] Expression of the transgene was driven by the CMV promoter. We concluded that a low molecular weight compound, which restored correct splicing of intron 2 would also generate functional EGFP protein, resulting in a fluorescent signal. Thus, the HeLa cells that express the EGFP-654 construct can be used for high throughput screening of a chemical library.
EGFP-705 HeLa Cells as screen system.
as §1, with “(IVS2-705).” for “(IVS2-654).”, “EGFP-705” for “EGFP-654”, “validation of splice site specificity of compounds identified in primary” for “high throughput”, “the ISV2 654 construct.” for “a chemical library.”
NCGC Assay Protocol Summary:
Confirmatory Screening. Freshly thawed HeLa EGFP-654 or EGFP-705 cells were seeded in 5 ul of optimem media (Invitrogen) containing 2 % fetal calf serum (Hyclone) and 1x penicillin/streptomycin (Invitrogen) at a concentration of 500 cells per well in 1536-well plates. Cells were incubated overnight at 37C in 5% CO2. The next day, cells were treated with DMSO, 500 nM antisense ISV2 654 (or 705) PNA control oligo, or library compound and allowed to grow at 37C in 5% CO2 for 2 days. The PNA oligo blocked the mutation site in the intron and allowed proper (wild type) splicing to occur, resulting in full length EGFP expression and also allowed for optimization of the assay parameters. Plates were read in the Acumen Explorer (TTP Labtech) using 488 nm laser excitation and 500-520 nm emission PMT filter in a 1 x 8 uM capture mode, and were read immediately after compound pinning (beta-globin-654-gfp-0hr), at 24 hours (beta-globin-654-gfp-24hr and beta-globin-705-gfp-24hr), and at 48 hours (beta-globin-654-gfp-48hr and beta-globin-705-gfp-48hr). Fluorescnet objects ranging in size from 5 to 250 uM were measured and the total peak GFP intensity for each well was used for data analysis. Cell death was measured by quantitating protease release by sick and dying cells using Promega's luminescent Cytotox-Glo reagent. Cells were treated with 2ul of Cytotox- Glo reagent incubated at room temperature for 5 minutes and read in the Viewlux plate reader with a 30 second integration time (beta-globin-654-protease-48hr and beta-globin-705-protease-48hr).
Keywords: Thalassemia, beta-thalassemia, beta-globin, EGFP, ISV2 654, ISV2 705, SSO, PNA, antisense, splicing, MLSMR, MLSCN, NIH Roadmap, qHTS, NCGC
In the case of CCn1c(C)nc([N+](=O)[O-])c1Sc1ncnc2nc[nH]c12, the Potency is reported as 2 µM (active). In the case of S=C1NC=NC2N=CNC12 (stereo not drawn), the Potency is reported as 1.58 µM (active). For Nc1nc(=S)c2[nH]cnc2[nH]1, the Potency was 1.12 µM (active). In the case of O=c1[nH]c(=O)n([C@@H]2O[C@H](CO)[C@@H](O)[C@H]2O)cc1F, the Potency is reported as 3.98 µM (active). In the case of Nc1nc(=S)c2ncn([C@H]3O[C@@H](CO)[C@@H](O)[C@@H]3O)c2[nH]1, the Potency is reported as 1.26 µM (active). In the case of Cn1cnc([N+](=O)[O-])c1Sc1ncnc2nc[nH]c12, the Potency is reported as 2 µM (active). With OCC1OC(n2cnc3c(=S)nc[nH]c32)C(O)C1O (stereo not drawn) the Potency was 1.78 µM (active). With Nc1nc2n[nH]nc2c(=O)[nH]1 the Potency was 2.51 µM (active).
